Assay [1] deals with Tumor necrosis factor receptor superfamily member 10B (Homo sapiens) (UniProt O14763). Kind of assay: viability loss of caspase-8 NB7 cells with TRAIL – with/without TRAIL, luminescence panel, confirmation (AID 651596). The settings on record: NB7 neuroblastoma + caspase-8, TRAIL sensitization, NB7 Caspase-8, with TRAIL, mean of runs, at 10 µM, stronger effect = higher value.
Test in assay [2]: as above
The settings on record: NB7 neuroblastoma + caspase-8, without TRAIL, NB7 Caspase-8, without TRAIL, mean of runs, at 10 µM.

Chain of Tumor necrosis factor receptor superfamily member 10B (Homo sapiens) (O14763 whole entry, looked up): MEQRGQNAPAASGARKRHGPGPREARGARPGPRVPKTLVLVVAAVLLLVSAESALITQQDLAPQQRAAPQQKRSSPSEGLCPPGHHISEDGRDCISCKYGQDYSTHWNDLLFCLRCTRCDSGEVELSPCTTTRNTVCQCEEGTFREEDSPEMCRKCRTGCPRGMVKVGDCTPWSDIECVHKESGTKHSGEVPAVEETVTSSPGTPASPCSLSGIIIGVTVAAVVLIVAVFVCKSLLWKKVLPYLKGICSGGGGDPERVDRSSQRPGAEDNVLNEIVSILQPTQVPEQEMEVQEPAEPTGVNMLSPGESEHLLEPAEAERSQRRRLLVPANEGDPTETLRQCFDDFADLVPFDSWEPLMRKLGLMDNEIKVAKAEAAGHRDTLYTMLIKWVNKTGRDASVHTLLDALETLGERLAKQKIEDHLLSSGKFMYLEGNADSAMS

As for `CN1/C(=C\C(=O)c2cccs2)Sc2ccccc21`, the activity in assay [1] came to 63%; in assay [2], 61%.
Consider `c1ccc2sc(NN=C3CCCCCC3)nc2c1`, for which the activity in assay [1] is 59.8%; in assay [2] it was 46.7%.
On the same counts, the results for `Cc1ccc2nc(NC(=O)c3ccco3)sc2c1` are 80.4% and 76.2%.
On the same counts, the results for `CCOc1ccc(-c2nc(-c3cccnc3)no2)cc1` are 53.3% and 51.5%.
On the same counts, the results for `CC(C)(C)OC(=O)NCCCCCc1cn([C@@H](CO)C(=O)NCCCCCCCCCCC(=O)N2CCN(C(=O)OC(C)(C)C)CC2)nn1` are 61.7% and 42.1%.
`CC(C)c1ccc(/C=C/C(=O)Nc2nncs2)cc1`: the values for the activity in assay [1] and in assay [2] were 57.7% and 66.2%, respectively.
On the same counts, the results for `COc1ccc(NC(=O)c2cc([N+](=O)[O-])ccc2O)cc1` are 89.8% and 88.2%.
The matching figures for `O=C(Nc1ccc(N2CCOCC2)cc1)c1cnccn1`: 84.4% and 82.8%.
On the same counts, the results for `C/C(=N\NC(=O)COc1ccc(C(C)(C)C)cc1)c1ccc(-n2ccnc2)cc1` are 63.5% and 49.1%.
With `CN(C)c1ccc(-c2nc3ccccn3c2/N=C/c2ccc(Br)cc2)cc1`, the activity in assay [1] amounted to 69.3%; in assay [2], 47%.
In the case of `COc1cc(NC(=O)Nc2nc(C(N)Cc3ccc(C(F)(F)F)cc3)cs2)cc(OC)c1OC` (configuration not stated), the figures for the activity in assay [1] and in assay [2] were 29.9% and 74.6%, respectively.
The matching figures for `O=C(CC(Nc1ccc(Cl)cc1)C(=O)O)c1ccccc1` (configuration not stated): 60.6% and 73.2%.
Consider `COCCn1c(C)cc(C(=O)COC(=O)c2ccc(Cl)c(S(N)(=O)=O)c2)c1C`, for which the activity in assay [1] came out at 52%; in assay [2], 52.4%.
The matching figures for `COc1cccc(CSc2nc3ccncc3[nH]2)c1`: 87.7% and 88.4%.
The matching figures for `COc1ccc(/C=N/Nc2cc(C)nc(-n3nc(C)cc3C)n2)c(OC)c1`: 6.72% and 12.9%.
With `Nc1c(-c2ccccc2)cnc2cc(-c3ccccc3)nn12`, the activity stood at 73% in assay [1] and 67.4% in assay [2].
On the same counts, the results for `Cn1c(/C=C/c2ccc([N+](=O)[O-])o2)nc2ccccc2c1=O` are 50.8% and 73.9%.
The matching figures for `O=C1CC(c2ccc3c(c2)OCCO3)Oc2ccc([N+](=O)[O-])cc21` (configuration not stated): 56.3% and 55.9%.
The matching figures for `COc1cc2c3nnc(-c4ccc(F)cc4)c-3cn(Cc3ccc(C)cc3)c2cc1OC`: 24.2% and 60.6%.
Turning to `O=C(OCc1cc(=O)oc2cc(O)ccc12)c1cc(S(=O)(=O)N2CCOCC2)ccc1F`, the activity was 84.1% in assay [1] and 70.9% in assay [2].
Turning to `COc1ccc2c(=O)c(-c3nc(C)cs3)coc2c1`, the figures for the activity in assay [1] and in assay [2] were 69.9% and 71.6%, respectively.
On the same counts, the results for `O=C(/C=C/c1ccccc1)Nc1ccc2c(c1)C(=O)NC2=O` are 14.6% and 19.9%.
As for `Cc1ccc(/C=C(\C#N)c2nc3ccccc3[nH]2)s1`, the activity in assay [1] worked out at 69.8%; in assay [2] it was 72%.
On the same counts, the results for `Cc1nc2c(ccc3nc(NC(=O)c4ccc5c(c4)OCCO5)sc32)s1` are 82.8% and 84.3%.
On the same counts, the results for `Cc1nc2cc(NC(=O)Nc3ccccc3Cl)ccc2n1C` are 78.5% and 78.2%.
The matching figures for `CSC(=Nc1ccccc1)N=C(SCc1ccccc1)N(C)C`: 96.8% and 98.5%.
In the case of `C#CC(=O)N(c1cc(OC)ccc1OC)C(C(=O)NC1CCCC1)c1cccs1` (configuration not stated), the activity in assay [1] is 98.2%; in assay [2], 98.5%.
The matching figures for `CC(C)(C)OC[C@H](NC(=O)c1[nH]cnc1C(=O)Nc1ccccc1F)C(=O)OC(C)(C)C`: 55.4% and 59.2%.
Consider `c1ccc2nc(-c3ccc(N4CCOCC4)cc3)ccc2c1`, for which the activity came out at 72.2% in assay [1] and 69% in assay [2].
Consider `Nc1nn2cc(-c3ccccc3)nc2c2ccccc12`, for which the figures for the activity in assay [1] and in assay [2] were 54.7% and 53.4%, respectively.
The matching figures for `Cc1cc(C)n(-c2ccc(C(=O)Nc3ccc(C)c(S(=O)(=O)N4CCOCC4)c3)cc2)n1`: 63.5% and 24.2%.
In the case of `COc1ccc(C=NNC(=O)NN=Cc2ccc(OC)c(OC)c2)cc1OC`, the activity in assay [1] amounted to 69%; in assay [2], 65%.
For `COc1cccc2sc(N(CCCN(C)C)C(=O)c3ccc(S(=O)(=O)N4CCc5ccccc5C4)cc3)nc12`, the figures for the activity in assay [1] and in assay [2] were 56.8% and 79%, respectively.
Consider `CN(c1ccccc1)S(=O)(=O)c1ccc(NC(=O)c2nc(S(C)(=O)=O)ncc2Cl)cc1`, for which the activity amounted to 80.7% in assay [1] and 99.3% in assay [2].
The matching figures for `CCOc1cccc2sc(N(CCCN(C)C)C(=O)c3ccc(S(=O)(=O)N4CCc5ccccc5C4)cc3)nc12`: 55.9% and 73.7%.
On the same counts, the results for `Cc1ccc(OCc2nc(-c3ccccn3)no2)c(Br)c1` are 59.6% and 56.6%.
On the same counts, the results for `COn1c(SCc2ccc(Cl)cc2)nc2ccccc2c1=O` are 67% and 47.9%.
Turning to `CC(C)c1ccc(/C=c2\sc3n(c2=O)C(N)=C(C#N)C(c2ccc(C(C)C)cc2)C=3C(N)=O)cc1` (configuration not stated), the activity turned out to be 76.7% in assay [1] and 77.9% in assay [2].
On the same counts, the results for `CCn1nc(C(=O)NCCc2ccc(S(N)(=O)=O)cc2)c2ccccc2c1=O` are 16% and 41.1%.
Consider `CC1(C)N=C(N)N=C(N)N1c1ccc(OCC(=O)Nc2ccccc2)c(Cl)c1`, for which the activity in assay [1] worked out at 78.5%; in assay [2], 82.3%.
On the same counts, the results for `COc1ccc(C2C(C(=O)N3CCN(c4ccccc4)CC3)c3ccccc3C(=O)N2C)cc1OC` (configuration not stated) are 71.8% and 64.5%.
Take `CCc1ccc(NC(=O)c2nc(S(=O)(=O)Cc3ccccc3)ncc2Cl)cc1`: the activity in assay [1] amounted to 51.2%; in assay [2], 86.6%.
On the same counts, the results for `CC1=C(C(=O)Nc2ccccc2)C(c2ccc(C)cc2)N=C(Nc2nc3ccccc3o2)N1` (configuration not stated) are 41% and 76%.
For the molecule `Oc1ccc(-c2cn3cc(C(F)(F)F)ccc3n2)cc1`, the activity in assay [1] was determined as 89.1%; in assay [2], 87.5%.
On the same counts, the results for `Cc1cc(C)c2c(N)c(C(=O)Nc3nccs3)sc2n1` are 89.5% and 87.2%.
On the same counts, the results for `Cc1nn(-c2ccccc2)c(Cl)c1CN(C(=O)CCl)c1cccc2ccccc12` are 98.8% and 99.7%.

Source of the values: PubChem BioAssay.
